# Most compounds without a hit are left out; they make up all but 4.1% or so of the library.
# DAX1 inh-1 = DAX1 (NR0B1) inhibition, primary screen | 370,000 tested, 1.1% active | HEK293T StAR-luciferase reporter, SF-1/DAX-1 repression relief | inhibition, % at 6.8 µM | AID 652010;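 active means inhibition above the mean over all tested compounds plus 3 SD, cut at about 3.6% in these data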;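 further: higher inhibition means more luminescence from relief of DAX-1 repression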
# hcDAF12 agonist = activators of H. contortus DAF-12 nuclear receptor. AID 652067. 370,000 tested, 1.4% active. HEK293 hcDAF-12 lit1-tk-luc reporter, luminescence; 0% DMSO, 100% Δ7-dafachronic acid. activation, % at 6.8 µM;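 active means activation above the mean of all tested compounds plus 3 SD, cut at about 5.5% in these data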
# PolyA inhibitor = inhibitors of polyadenylation in S. cerevisiae. AID 1875. S. cerevisiae SKY197-pL101 polyadenylation reporter, beta-gal luminescence; efflux-impaired pdr1/pdr3 knockout yeast; score 100 = 6 SD above DMSO. activity score, % at 12 µM. 300,000 tested, 0.02% active;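 active means lowest replicate activity score at least 50, where 100 means six control SD above control mean; inconclusive means lowest score under 50 but half or more replicates reach 50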;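 further: yeast exposed to compound for 9 h at 30 °C; higher score means more reporter readthrough which indicates perturbed polyadenylation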
# DAX1 inh-2 = NR0B1 (DAX1) inhibition | P51843 | HEK293 Gal4-DAX1 luciferase reporter, luminescence | inhibition, % at 6.75 µM | 340,000 tested, 0.99% active;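 active means inhibition above the mean over all tested compounds plus 3 SD, cut at about 4.2% in these data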;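 further: inhibition shows as a rise in luminescence from relieved DAX1 repression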
# Target sequence (P51843 207-470 limits assumed): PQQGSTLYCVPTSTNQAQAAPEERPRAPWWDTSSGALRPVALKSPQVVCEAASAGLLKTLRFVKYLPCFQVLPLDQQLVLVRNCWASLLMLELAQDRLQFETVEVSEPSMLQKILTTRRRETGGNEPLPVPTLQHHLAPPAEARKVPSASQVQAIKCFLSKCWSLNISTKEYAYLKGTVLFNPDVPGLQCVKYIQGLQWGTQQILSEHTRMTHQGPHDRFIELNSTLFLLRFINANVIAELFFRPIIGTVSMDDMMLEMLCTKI
# hgDAF-12 ag = agonists of H. glycines DAF-12 nuclear receptor; 370,000 tested, 1.8% active; activation, % at 6.8 µM; HEK293 GAL4-hgDAF12 UAS-luciferase reporter, agonist luminescence; normalized to butyrate control;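 active means activation above a cutoff set at the mean of all screened compounds plus 3 SD, cut at about 10% in these data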
# ssDAF-12 act = activators of S. stercoralis DAF-12 nuclear receptor | HEK293 ssDAF-12/GRIP1 lit1-tk-luc reporter, luminescence; % of 3 µM dafachronic acid response | activation, % at 6.8 µM | 370,000 tested, 1% active | AID 652126;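 active means activation above the mean over all tested compounds plus 3 SD, cut at about 0.9% in these data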
# A number is an active result; i = inactive; ? = inconclusive; nt = no result given.
SMILES,DAX1 inh-1,hcDAF12 agonist,PolyA inhibitor,DAX1 inh-2,hgDAF-12 ag,ssDAF-12 act
C=C1C(=O)[C@]23C[C@H]1CCC2[C@@]1(C)C(C[C@@H]3O)[C@](C)(C(=O)O)C[C@H](O)[C@@H]1O (stereo partly drawn),i,i,nt,nt,i,i
CC1(C(=O)NS(=O)(=O)c2ccc(Cl)s2)CCN1C(=O)c1ccc(C2CCCCC2)cc1 (stereo not drawn),i,i,nt,nt,i,i
O=C(N/N=C/c1ccc([N+](=O)[O-])cc1)c1[nH]ncc1Br,i,i,i,4.7,i,i
CCOc1ccc2nc(NC(=O)c3ccoc3C)sc2c1,i,6.2,i,i,11,i
CN1CCN(NC(=O)CN2C(=O)S/C(=C\c3c(Cl)cccc3Cl)C2=O)CC1,i,i,i,5.2,i,i
CCC(CC)C(=O)Nc1cccc(C(=O)NCCc2ccccc2)c1,i,i,i,i,i,i
O=C(CSc1nc2ccccc2s1)CSc1nc2ccccc2s1,i,i,i,i,i,i
Cc1cc(C)cc(NC(=S)NC2CC3CCC(C2)N3Cc2ccco2)c1 (stereo not drawn),i,i,i,i,i,i
CCOC(=O)/C(=N/Nc1ccccc1)Sc1nnc(CCc2ccccc2)n1-c1ccccc1,i,i,i,i,i,i
C[C@@H]1CC(=O)NN=C1c1ccc(NN=C(C#N)C#N)cc1,i,i,nt,nt,i,i
CN(Cc1ccco1)C(=O)c1cccc2c1C(=O)N(Cc1cccnc1)C2,i,i,nt,nt,i,i
OC(c1ccc(F)cc1)c1ncc(-c2ccc3ccccc3c2)[nH]1 (stereo not drawn),i,i,nt,nt,11,i
Cc1cccc(-c2cc3nc4c(c(N5CCOCC5)n3n2)CCCC4)c1,4.5,i,i,i,i,i
COc1ccc(Cl)cc1N(C(C)=O)c1nc(C)cc(C)c1C#N,i,5.9,i,5.1,i,i
COc1ccc(/C=N/Nc2ccc(C(=O)O)cc2)cc1Br,4.0,i,i,i,i,i
Cc1cc(C)c(-c2nc3ccccc3s2)[nH]1,i,6.3,i,i,i,i
c1cncc(-c2nc(-c3cccs3)cs2)c1,i,6.2,i,i,i,i
NC(N)=NC(=O)c1nc(Cl)c(N)nc1N,i,i,i,i,i,i
CCC(C)NS(=O)(=O)c1ccc(NC(=O)c2cccs2)cc1 (stereo not drawn),i,i,i,i,i,i
COc1ccc(C(=O)/C=C(\Nc2ccc(F)cc2)c2ccc(OC)cc2OC)c(OC)c1,i,i,nt,nt,i,i
O=C1C2CCCCC2C(=O)N1c1ccc(NC2CCCCC2)c([N+](=O)[O-])c1 (stereo not drawn),i,i,i,i,i,i
O=C(N/N=C/c1ccc(F)cc1)c1ccc(Br)cc1,i,i,i,i,i,i
COc1cccc(OCc2cc(C(=O)N3CCCC3c3ccccn3)no2)c1 (stereo not drawn),i,i,i,i,12,i
CCOC(=O)[C@@H]1CSCCS(=O)(=O)N1C(=O)[C@H](CC(C)C)NC(=O)OC(C)(C)C,i,i,nt,nt,i,i
S=c1sc2ccccc2n1CCc1ccncc1,i,i,i,i,i,i
SMILES,DAX1 inh-1,hcDAF12 agonist,PolyA inhibitor,DAX1 inh-2,hgDAF-12 ag,ssDAF-12 act
O=C(Nc1ccccc1C(F)(F)F)O[C@@H]1CC[C@@]23CCCN2C(=O)CCC[C@H]3C1,nt,i,nt,nt,i,i
O=C(O)Cn1c(SCc2cccc3ccccc23)nc2ccccc21,i,6.1,i,i,i,i
C/C(=N\NC(=O)c1cccc([N+](=O)[O-])c1)c1cccs1,i,i,i,4.9,i,i
Cc1nc(CNC(=O)c2cc(COc3c(F)cccc3F)on2)cs1,i,i,?,6.3,i,i
CCn1ncc(N(C)N)c(Cl)c1=O,i,i,i,i,i,1.1
CC(c1ccc(F)cc1)n1cc(C(=O)NCCN(C)C)nn1 (stereo not drawn),i,i,i,5.5,i,i
Nc1n[nH]c2cc(=O)n(-c3cccc(C(F)(F)F)c3)nc12,i,i,i,i,i,i
O=C(Oc1cccc(-c2cnc3ccccc3n2)c1)c1ccco1,i,6.5,i,i,i,i
O=C(NCc1cccc(C(F)(F)F)c1)c1ccc2nc([C@@H]3O[C@H](CO)[C@@H](O)[C@H]3O)[nH]c2c1,i,i,nt,nt,i,i
CSc1ccccc1NC(=O)c1cc(C(C)C)on1,i,6.4,i,i,i,i
CN=c1scc(-c2c[nH]c3ccccc23)n1C,i,i,nt,i,i,i
CCn1cc(Br)c(C(=O)Nc2ccc(F)c(Cl)c2)n1,i,i,i,i,i,1.7
S=C(Nc1ccccc1Oc1ccccc1)Nc1cccc(Cl)c1Cl,i,i,i,i,i,1.0
CCOC(=O)C(NC(=O)Nc1ccc(F)cc1F)(Oc1ccc(F)cc1)C(F)(F)F (stereo not drawn),i,i,i,i,i,i
COC(=O)[C@]12C[C@H](CC(=O)NCc3ccc(C)o3)C(=O)N(CCC3=CCCCC3)C1=C[C@H](C(C)C)O[C@@H]2C1CC1,i,i,nt,nt,i,2.1
OCC(O)CNC(=S)NC1CCCCC1 (stereo not drawn),i,i,nt,4.9,i,i
O=C(NCCCN1CCCC1)c1ccc(CS(=O)(=O)c2ccc(Cl)cc2)o1,i,i,i,i,i,i
Cc1oc2c(C)c3oc(=O)c(CCC(=O)NCCCN4CCOCC4)c(C)c3cc2c1C,i,i,i,6.7,i,i
CC(C)C[C@@H]1COc2cc(Br)ccc2S(=O)(=O)N1Cc1cn(Cc2ccc(Cl)cc2)nn1,i,i,nt,nt,i,i
COC(=O)[C@]12C[C@H](CC(=O)NCCc3ccccc3OC)C(=O)N(Cc3ccco3)C1=C[C@H](C1CCCC1)O[C@@H]2C,i,i,nt,nt,i,i
Nn1c(SCC(=O)Nc2ccc(OCc3ccccc3)cc2)nnc1-c1cc(-c2ccc(F)cc2)n[nH]1,i,i,nt,nt,i,i
CN(CC(=O)Nc1ccc(F)cc1)C(=O)CSc1nncs1,3.9,i,i,i,i,i
c1ccn2c(c1)nc1c2nc2ccccn21,i,i,i,i,13.1,1.1
CCOc1cccc(-c2nnc3n2N=C(c2ccc(OC)cc2)CS3)c1,i,i,nt,nt,i,i
CC(=O)Nc1ccc(NC(=O)C2C3CCC(C3)C2C(=O)O)cc1 (stereo not drawn),i,i,i,i,i,i
O=C(Nc1ccc2c(c1)OCO2)c1cc(C2CCCN(C(=O)CCc3ccccc3)C2)on1 (stereo not drawn),i,i,nt,nt,i,i
COc1ccc(OCc2nn3c(-c4ccccc4)nnc3s2)cc1,i,i,nt,nt,i,i
Cc1cc2c(cc1C)NC(=O)CC(C(F)(F)C(F)(F)C(F)(F)F)=N2,i,i,i,4.7,i,i
Cc1ccc2nc(-c3ccccc3)nn2c1,i,6.5,nt,i,i,i
